In the library only some 2.9% were active in any assay of this set; here they are far more common.
DRD3 antagonist – D3 dopamine receptor (human) antagonism; P35462; D3R cells, DiscoveRx beta-arrestin luminescence, antagonist mode; hits give low values; max response, negative = inhibition, %; hit rate 2.5% among 360,000; AID 652054; in the data active = max response below about -50%; inconclusive = no clear call, values can overlap the other calls; also: % is scaled to controls: 0 for no effect and ±100 for the full control effect
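Cells expressing the human receptor were seeded at 1500 cells/well, incubated overnight at 37 degrees C in 5% CO2, then exposed to library compounds with dopamine controls for 90 minutes at 37 degrees C before luminescent detection.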
B2AR arrestin – beta2AR (human) beta-arrestin recruitment activity | P07550 | beta-arrestin recruitment to beta2AR, cell-based reporter | Potency, µM (highest dose often 46.1 µM), for the others: at the top dose activation, hits mostly activators | hit rate 0.02% among 330,000 | AID 492947; active = well fitted activation curve with a large enough effect; inconclusive = small, poorly fitted or top-dose-only effect;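 also: potency is read from the fitted curve at half-maximal effect; 0% = DMSO controls and full agonism = EC100 isoproterenol or metaproterenol; nearly all actives have a fitted effect of over 65% in size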
TSHR antag – antagonists of human thyroid stimulating hormone receptor; hit rate 0.2% among 330,000; TSHR-expressing cells, TSH-stimulated cAMP HTRF, 2 h; hits give low values; activity change, negative = inhibition, % at 11.5 µM;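 active = activity change below a set negative limit, meaning inhibition stronger than a set level, cut at about -70% in these data; inconclusive = activity change between two set negative limits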; also: % is scaled to controls: 0 for no effect and ±100 for the full control effect
Target sequence (P16473 whole entry, looked up): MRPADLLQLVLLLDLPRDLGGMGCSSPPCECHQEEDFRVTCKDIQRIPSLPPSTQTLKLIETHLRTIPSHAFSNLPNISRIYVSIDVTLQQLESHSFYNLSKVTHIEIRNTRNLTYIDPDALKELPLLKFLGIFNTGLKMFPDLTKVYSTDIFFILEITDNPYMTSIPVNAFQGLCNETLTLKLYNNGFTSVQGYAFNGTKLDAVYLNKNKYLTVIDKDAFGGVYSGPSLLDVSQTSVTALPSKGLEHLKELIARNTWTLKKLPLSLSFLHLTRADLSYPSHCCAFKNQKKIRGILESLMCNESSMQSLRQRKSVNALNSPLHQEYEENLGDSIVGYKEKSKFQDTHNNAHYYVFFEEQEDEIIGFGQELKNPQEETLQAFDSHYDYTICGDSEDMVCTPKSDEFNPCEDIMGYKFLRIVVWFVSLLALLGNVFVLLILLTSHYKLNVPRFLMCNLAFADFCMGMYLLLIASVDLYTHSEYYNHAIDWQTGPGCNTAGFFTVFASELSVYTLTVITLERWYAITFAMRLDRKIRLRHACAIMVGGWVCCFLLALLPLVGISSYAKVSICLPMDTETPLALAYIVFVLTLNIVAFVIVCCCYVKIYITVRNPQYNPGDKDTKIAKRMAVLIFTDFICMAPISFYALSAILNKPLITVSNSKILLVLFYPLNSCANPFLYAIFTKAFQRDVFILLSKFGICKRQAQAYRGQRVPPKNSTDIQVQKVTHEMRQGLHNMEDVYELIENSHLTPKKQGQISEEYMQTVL
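Competitive HTRF cAMP read-out (cryptate anti-cAMP antibody, cAMP-d2; 30 min, room temperature) in freshly harvested TSHR cells. Compounds added before TSH at EC80 (4nM final), followed by 2 hours' incubation at 37 deg C.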
D3 ag – D3 dopamine receptor (human) agonism | P35462 | D3R DiscoveRx beta-arrestin cells, luminescence, 90 min | max activation, % | hit rate 0.58% among 410,000; in the data active = max activation above about 30%; also: 0% is about no effect
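Agonist-mode cell screen: cells plated at 1500/well and incubated overnight at 37 °C, then exposed to library compounds for 90 min at 37 °C. Detection reagent was added for 30–60 min at room temperature, and luminescence was read.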
* marks the source's active call; other numbers are inactive results; ? = inconclusive; · = no result shown; + = active, no number.

SMILES	DRD3 antagonist	B2AR arrestin	TSHR antag	D3 ag
COc1ccc(NC(=O)COc2ccc(S(=O)(=O)NC3CCCCC3)cc2)cc1OC	·	·	·	12.9
CCOc1ccccc1C(=O)NC1CC2CCCC(C1)N2C1CC1 (centres undefined)	-24.5	-0.3%	-7.0	-4.4
C=C(CN(C)C)C(=O)c1cc(C)ccc1C	-87.6*	·	·	-18.2
O=S1(=O)c2cccc3cccc(c23)N1CCCN1CCN(c2ccc(F)cc2)CC1	·	·	·	-13.1
CCCCCCCC[n+]1cccc(C(=O)N(CC)CC)c1	-11.3	-0.2%	2.7	0.0
Cc1cccc(C)c1NC(=O)c1ccc(-c2cc(F)ccc2F)o1	-56.6*	·	·	-20.8
Cn1c(N2CCOCC2)c(/C=N/OC(=O)c2ccc(F)cc2)c2ccccc21	3.7	-2.7%	-6.5	17.3
Cc1ccc(NC(=O)c2nc(S(=O)(=O)Cc3ccccc3C)ncc2Cl)cc1C	-73.7*	-0.2%	?	-31.8
CN(C(=O)c1cccc(NC(=O)Cc2cccc(NC(=O)C3CCN(C(=O)CCc4ccccc4)CC3)c2)c1)C1CC1	10.2	·	·	40.2*
COc1cccc(NC(=O)C2CCN(S(=O)(=O)c3ccc4c(c3)NC(=O)CO4)CC2)c1	6.3	0.1%	-5.7	4.4
CCCCN(CCCNC(=O)c1c(C)oc2nc[nH]c(=O)c12)Cc1ccccc1	·	·	·	1.3
Cc1ccc(OCc2cc(=O)n3cc(C)sc3n2)c(NC(=O)c2ccco2)c1	·	·	·	-1.2
CCc1ccc(C(=O)NC(C(=O)NCC2CCCO2)C(C)C)cc1 (centres undefined)	-87.8*	0.2%	5.2	-20.2
CCOC(=O)N1CCN(C(=O)CSc2ccc3nnc(-c4cccnc4)n3n2)CC1	-98.4*	0.2%	11.9	-23.2
O=C(NCCN1CCC(n2c(=O)[nH]c3ccccc32)CC1)c1ccc(F)cc1F	-108.9*	·	·	-14.1
C=CCc1ccc(OCC(O)CN2CCC(Cc3ccccc3)CC2)c(OC)c1 (centres undefined)	-23.8	0.2%	1.6	-17.4
CCC(c1ccc(O)c(O)c1)C(CC)c1ccc(O)c(O)c1 (centres undefined)	0.0	·	·	16.2
COCCCNC(=S)NC1CC2CCCC(C1)N2Cc1ccco1 (centres undefined)	-150.1*	-1.8%	24.3	-14.2
CNc1cccc(-c2cccc(O)c2)n1	-53.0*	·	·	-15.3
Cc1sc2ncn(CC(=O)NCCCN3CC(C)CC(C)C3)c(=O)c2c1S(=O)(=O)N1CC(C)CC(C)C1 (centres undefined)	-90.4*	0.4%	13.9	-28.4
CCc1nc2c(OCCC3CCCCC3)cccn2c1N(C)C(=O)c1cccs1	-100.6*	·	·	-19.5
CCOc1ccccc1OCCOCCOc1ccccc1[N+](=O)[O-]	7.0	-2.7%	-1.2	3.1
CC1CCCN(CCOc2cccc(Oc3ccccc3)c2)C1 (centres undefined)	-60.7*	-0.2%	-3.5	-29.1
N=C1N(c2ccccc2)C(=S)C(=Nc2ccccc2)N1c1ccccc1	-61.3*	·	·	-10.6
COc1ccccc1N1CCN(CCc2n[nH]c(=S)n2-c2ccccc2)CC1	-80.2*	-0.5%	·	-38.2
SMILES	DRD3 antagonist	B2AR arrestin	TSHR antag	D3 ag
C=COC(=O)CSc1snc(SCC(=O)OC)c1C#N	-10.9	-0.4%	-23.2	1.8
Cc1nn(C)cc1/C=C1\SC(=S)NC1=O	-69.9*	0.1%	-0.6	0.5
C[C@@H]1CN([C@H](C)CO)C(=O)Cc2cc(NS(=O)(=O)c3ccc(Cl)cc3)ccc2O[C@H]1CN(C)Cc1ccc(C(F)(F)F)cc1	17.0	-0.1%	-17.4	36.6*
N#Cc1cccc(C(c2nnnn2CCc2ccccc2)N2CCN(C3CCCCC3)CC2)c1 (centres undefined)	-26.0	-0.1%	8.9	2.3
O=C1c2ccccc2NC(c2c(Cl)cccc2Cl)N1Cc1ccccc1 (centres undefined)	-25.2	0.2%	-3.6	-1.5
CCOc1ccc(/C=C2\SC(=O)N(CCNC(=O)C3COc4ccccc4O3)C2=O)cc1OC (centres undefined)	105.0	-0.8%	18.2	49.7*
O=C1c2ccccc2NC(c2ccc(Cl)cc2Cl)N1Cc1ccccc1 (centres undefined)	-53.2*	0.1%	-25.5	2.6
O=C(CSc1nnc(CNC(=O)c2c(F)cccc2Cl)o1)Nc1cccc(F)c1	·	·	·	-1.7
Cc1oc2ncn(CC(C)C)c(=O)c2c1C(=O)N1CCN(c2ccc(F)cc2)CC1	·	·	·	0.0
O=C(CCCN1CCC(C(=O)c2ccc(F)cc2)CC1)c1ccc(F)cc1	-100.7*	0.0%	-9.4	-23.1
COc1ccc(N2CCN(CCCNC(=O)Nc3ccccc3Cl)CC2)cc1	·	·	·	-16.7
CCOC(=O)C(=Cc1ccc(F)cc1)C(=O)OCC	·	-0.3%	13.1	·
Cc1cccc(NC(=S)NNC(=O)c2cccc([N+](=O)[O-])c2)c1	-2.9	4.1%	-0.3	-8.1
Cc1ccc(C)c(N2CCN(C(=O)Cn3cnc4sc(C)c(S(=O)(=O)N5CCN(c6ncccn6)CC5)c4c3=O)CC2)c1	·	·	·	-16.3
COc1ccc(OC)c(-n2nnnc2SCC(=O)Nc2ccc(C(=O)N3CCCCC3)cc2)c1	6.5	-0.7%	-10.5	32.9*
O=C(NC1CCN(Cc2ccccc2)CC1)c1ccc2c(c1)OCCCO2	-56.7*	0.1%	6.6	-24.7
COc1cccc(N2C(=O)C(CC(=O)Nc3ccc(F)cc3)N(CCC3=CCCCC3)C2=O)c1 (centres undefined)	·	·	·	-12.8
Oc1ccc(COc2cccc3ccccc23)c2cccnc12	·	0.4%	17.8	·
CC(=O)c1cc2cccc(OC3(C)CCN(Cc4ccc5ccccc5c4)C3)c2o1 (centres undefined)	-69.7*	·	·	-16.0
COc1cccc(-c2nc(SCc3cc(=O)c4cc(Cl)ccc4[nH]3)n[nH]2)c1	·	·	·	0.9
CCOc1ccc(Oc2nc(NCC(C)C)nc(NC(C)(C)C)n2)nn1	·	·	·	-1.3
C=Cc1ccc(CC2(C)C(=O)Nc3c(Cl)cccc32)cc1 (centres undefined)	-66.8*	·	·	-4.1
Cc1c(C(=O)Nc2ccc(F)cc2)oc2ccc(S(=O)(=O)N3CCC4(CC3)OCCO4)cc12	28.6	-0.2%	-11.6	64.7*
CC(=O)c1ccc2c(c1)N(Cc1ccc3ccccc3c1)C(=O)C(C)S2 (centres undefined)	-74.8*	·	·	-5.9
O=C(Nc1cccc(F)c1)NC1CCN(Cc2ccccc2)CC1	-82.0*	-1.1%	2.7	-9.9
SMILES	DRD3 antagonist	B2AR arrestin	TSHR antag	D3 ag
COc1ccc(CN2CCCC(C(=O)c3ccc4c(c3)OCO4)C2)c(F)c1 (centres undefined)	-59.3*	-0.4%	1.6	-3.6
CC(=O)C1=C(c2ccccc2)NC(=O)NC1c1ccccc1OCC(=O)Nc1ccccc1 (centres undefined)	-2.1	-0.5%	-32.2	0.3
C[C@H]1CN([C@@H](C)CO)C(=O)CCCn2cc(nn2)CO[C@@H]1CN(C)C(=O)Nc1ccc(C(F)(F)F)cc1	-10.4	·	·	10.3
Cc1cc(-c2ccc(S(=O)(=O)Nc3cccc(C(F)(F)F)c3)s2)on1	·	·	·	-21.4
c1cc2c(cc1CN1CCN(C3CCCCCC3)CC1)OCO2	-51.3*	0.0%	-5.9	-16.0
CSc1ccc(NC(=O)NCCCN2CCC(Cc3ccccc3)CC2)cc1	?	-0.4%	8.7	-18.9

Bioassay records deposited in PubChem by National Center for Advancing Translational Sciences (NCATS).
